Measured values as given in ChEMBL document CHEMBL2218924, “A broad activity screen in support of a chemogenomic map for kinase signalling research and drug discovery” (Biochem J, 2013).

target: Serine/threonine-protein kinase pim-1 (Homo sapiens) (UniProt P11309); conditions: at 10 µM
Sequence (P11309 whole entry, looked up): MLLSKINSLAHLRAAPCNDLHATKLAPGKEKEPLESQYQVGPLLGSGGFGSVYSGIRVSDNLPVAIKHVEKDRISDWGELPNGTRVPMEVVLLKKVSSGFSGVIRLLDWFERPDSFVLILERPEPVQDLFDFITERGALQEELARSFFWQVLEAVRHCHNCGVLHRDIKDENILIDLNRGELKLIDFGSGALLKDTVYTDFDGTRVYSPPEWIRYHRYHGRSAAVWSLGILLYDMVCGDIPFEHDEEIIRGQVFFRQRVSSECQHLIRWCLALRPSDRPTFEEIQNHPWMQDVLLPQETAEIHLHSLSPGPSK

| Compound | residual activity |
| --- | --- |
| COc1ccc(CNc2nc(N(CCO)CCO)nc3c2ncn3C(C)C)cc1 | 69% |
| O=C1NC(=O)c2c1c1c3ccccc3[nH]c1c1[nH]c3cc(Br)ccc3c21 | 13% |
| O=C1Nc2ccccc2/C1=C1/Nc2ccccc2/C1=N\OCCC(O)CO (stereo not given) | 11% |
| COc1cccc(-c2cc(=O)c3ccccc3o2)c1N | 58% |
| CO[C@H]1C[C@@H]2CC[C@@H](C)[C@@](O)(O2)C(=O)C(=O)N2CCCC[C@H]2C(=O)O[C@H]([C@H](C)C[C@@H]2CC[C@@H](O)[C@H](OC)C2)CC(=O)[C@H](C)/C=C(\C)[C@@H](O)[C@@H](OC)C(=O)[C@H](C)C[C@H](C)/C=C/C=C/C=C/1C | 141% |
| CC(=O)O/N=C1\C(=C2\C(=O)Nc3cc(Br)ccc32)Nc2ccccc21 | 87% |
| O=[N+]([O-])c1ccc(-c2nc(-c3ccc(F)cc3)c(-c3ccncc3)[nH]2)cc1 | 85% |
| COc1cc2ncnc(Nc3ccc(O)c(Br)c3)c2cc1OC | 29% |
| N#Cc1cnc2cnc(NCc3cccnc3)cc2c1Nc1ccc(F)c(Cl)c1 | 18% |
| Cc1ccc(NC2=CC(=O)c3sc(C)nc3C2=O)cc1 | 85% |
| CC[n+]1c(/C=C/N(C)c2ccccc2)n(-c2ccccc2)c2ccc(-c3nc4ccccc4s3)cc21 | 85% |
| O=c1c2ccccc2[nH]c(=S)n1CCN1CCC(=C(c2ccc(F)cc2)c2ccc(F)cc2)CC1 | 105% |
| COc1ccc(OC)c2c(=S)c3ccccc3[nH]c12 | 52% |
| Cn1cnc2cc3c(Nc4cccc(Br)c4)ncnc3cc21 | 63% |
| NC(=O)c1ccc2[nH]c(-c3ccc(Oc4ccc(Cl)cc4)cc3)nc2c1 | 116% |
| Oc1n[nH]c2nnc(-c3c(-c4ccccc4)nn4ccccc34)cc12 | 89% |
| COc1ccc(C(=O)Nc2sc3c(c2C(N)=O)CCCC3)cc1OC | 97% |
| COc1cc2ncnc(Nc3ccc(Oc4ccccc4)cc3)c2cc1OC | 132% |

| Compound | residual activity |
| --- | --- |
| Nc1cccc(-c2cc3c(Oc4cccc(O)c4)ncnc3[nH]2)c1 | 34% |
| O=Nc1c(-c2c(O)[nH]c3ccccc23)[nH]c2ccccc12 | 47% |
| Cc1nc(-c2ccccc2)c(-c2ccncc2)o1 | 60% |
| CNc1cc2c(Nc3cccc(Br)c3)ncnc2cn1 | 42% |
| O=C1Nc2cc(Br)ccc2/C1=C1/Nc2ccccc2/C1=N\O | 78% |
| Cc1ccc(S(=O)(=O)/C=C/C#N)cc1 | 95% |
| CC(C)n1cnc2c(NCc3ccccc3)nc(NCCCO)nc21 | 75% |
| CCC(=O)Nc1ccc2ncnc(Nc3cccc(Br)c3)c2c1 | 86% |
| C[C@@H](N)[C@H]1CC[C@H](C(=O)Nc2ccncc2)CC1 | 115% |
| O=C1NC(=O)c2cc(Nc3ccc(F)cc3)c(Nc3ccc(F)cc3)cc21 | 11% |
| CO[C@H]1[C@@H](OC)C[C@H](C)[C@@H](OC)C2=CC(=O)C=C(NC(=O)/C(C)=C/C=C/[C@H](OC)[C@@H](OC(N)=O)/C(C)=C/[C@@H]1C)C2=O | 93% |
| Oc1ccc(Nc2nc(-c3ccc(Cl)cc3)cs2)cc1 | 52% |
| O=c1cc(-c2cccc3c2Sc2ccccc2S3)oc(N2CCOCC2)c1 | 30% |
| O=C1NC(=O)/C(=C/c2ccc3c(c2)OC(F)(F)O3)S1 | 5% |
| Ic1cccc(CSc2nnc(-c3ccncc3)o2)c1 | 73% |
| Cn1nc2c3c(cccc31)C(=O)c1ccccc1-2 | 45% |
| CC(C)n1cnc2/c(=N/c3cccc(Cl)c3)nc(NCCO)[nH]c21 | 66% |
